The source of these data is PubChem BioAssay (NCI).

Assay [1] in a line: NCI Yeast Anticancer Drug Screen. Data for the rad50 strain (AID 155).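 Further: 0% = growth of vehicle-only cultures of the same strain.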 Conditions: S. cerevisiae rad50 strain growth inhibition; at 50.0 µM; hits give high values. The method in brief:
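A DNA repair-deficient yeast mutant serves as the test organism; compound-induced growth inhibition is calculated against vehicle-treated cells.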

Assay [2] can be described thus: NCI Yeast Anticancer Drug Screen. Data for the mec2-1 strain (AID 157). Conditions: S. cerevisiae mec2-1 strain, at 50.0 µM, hits give high values. The method in brief: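 Readout is yeast growth inhibition, normalised to vehicle-treated controls, in the mec2-1 strain exposed to compound.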
The nature of assay [3]: NCI Yeast Anticancer Drug Screen. Data for the sgs1 mgt1 strain (AID 161).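 Further: 0% = growth of cultures given vehicle only.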 Conditions: S. cerevisiae sgs1 mgt1 strain, at 50.0 µM, hits give high values. The method in brief: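 Compounds are added to genetically altered yeast, and growth is compared with cultures given vehicle alone to give percent inhibition.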
The nature of assay [4]: NCI Yeast Anticancer Drug Screen. Data for the cln2 rad14 strain (AID 165).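 Further: 0% = growth equal to vehicle treated cultures.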 Conditions: S. cerevisiae cln2 rad14 strain, at 50.0 µM, hits give high values. The method in brief:
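Relative to vehicle controls, growth inhibition of compound-treated cln2 rad14 yeast was recorded.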

A short description of assay [5]: NCI Yeast Anticancer Drug Screen. Data for the bub3 strain (AID 167). Conditions: S. cerevisiae bub3 mutant strain, at 50.0 µM, hits give high values. The essentials: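 Inhibition values come from growth of compound-treated mutant yeast normalised to vehicle-treated controls.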
Assay [6] is described as follows: NCI Yeast Anticancer Drug Screen. Data for the mlh1 rad18 strain (AID 175). Conditions: S. cerevisiae mlh1 rad18 strain growth inhibition; at 50.0 µM; hits give high values. The essentials:
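Test agents were incubated with a yeast strain of defined genotype (DNA damage repair defect). Inhibition of growth was derived by comparison with vehicle-exposed cultures.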

Each structure is given as a SMILES string. This is part of a sample that, as a whole, favours compounds with a hit. Of some 79,000 tested, about 15% had one in any assay. A number with no mark means an inactive call. Active and inactive are the calls of the source. No stated cut-off is given here; in the data, active means growth inhibition above about 70%; inactive means the rest.

With `CCCCSc1ncnc2nc(C)[nH]c12`, the growth inhibition in assay [1] was -9.85%; in assay [2], -20.6%; in assay [3], -7.7%; in assay [4], -25.6%; in assay [5] it was -14%; in assay [6] it was -12.7%.
Consider `C/C(=N\NC(=S)N1CCC(c2ccccc2)CC1)c1ccccn1`, for which the growth inhibition in assay [1] was -24.3%; in assay [2], 3.95%; in assay [3], 0.25%; in assay [4], -22.4%; in assay [5], 4.65%; in assay [6], 13.8%.
For the compound `N#CC(C(=O)CCCC(=O)Nc1ccccc1[N+](=O)[O-])c1ccc(Cl)cc1Cl` (configuration not stated), the growth inhibition is -10.2% in assay [1]; -22.6% in assay [2]; -36.8% in assay [3]; -41.5% in assay [4]; 0.65% in assay [5]; -26.6% in assay [6].
Consider `CCOC(=O)CCC(C(=O)OCC)C(C)C(=O)OCC` (configuration not stated), for which the growth inhibition is -25.4% in assay [1]; -19.1% in assay [2]; -25.8% in assay [3]; -11.7% in assay [4]; 4.1% in assay [5]; -15.2% in assay [6].
As to `CC(=O)Oc1c(C(C)(C)C)cc([N+](=O)[O-])c(C)c1[N+](=O)[O-]`, the growth inhibition in assay [1] is 97% (active); in assay [2] it was 97.3% (active); in assay [3] it was 94.9% (active); in assay [4] it was 74.2% (active); in assay [5] it was 94% (active); in assay [6], 95.2% (active).
Take `O=c1ccc2cc3c(cc2[nH]1)OCO3`: the growth inhibition in assay [1] is 2.5%; in assay [2] it was -1.25%; in assay [3] it was -4.2%; in assay [4], -39.5%; in assay [5], -9.2%; in assay [6], 7.05%.
As for `Cc1nn(-c2ccccc2)c2c1N=C(C(=O)O)CC(c1ccccc1)=N2`, the growth inhibition was 18.7% in assay [1]; 25.9% in assay [2]; 23.9% in assay [3]; 28.1% in assay [4]; 16.7% in assay [5]; 13.8% in assay [6].
`Cc1cc2c(cc1C)OC(=O)CC2`: the growth inhibition in assay [1] was 14.3%; in assay [2] it was 6.15%; in assay [3], -1.2%; in assay [4], -11.9%; in assay [5], 7.45%; in assay [6] it was 3.65%.
Turning to `c1ccc(C(NC2=NCCO2)C2CC2)cc1` (configuration not stated), the growth inhibition is -12.8% in assay [1]; -18.4% in assay [2]; -9.1% in assay [3]; 23.3% in assay [4]; -9.55% in assay [5]; -54.9% in assay [6].
For the compound `CC(NC(=O)OCc1ccccc1)NC(=O)C(CC(=O)OC(C)(C)C)NC(=O)OC(C)(C)C` (configuration not stated), the growth inhibition is -26.6% in assay [1]; -40.5% in assay [2]; -24.9% in assay [3]; -7.3% in assay [4]; -30.8% in assay [5]; -29.3% in assay [6].
For `CCOC(=O)NN(C(=O)OCC)C(C)(C)C(C)=O`, the growth inhibition in assay [1] was 7.3%; in assay [2], 5.35%; in assay [3], 5.15%; in assay [4], -29.2%; in assay [5] it was 17.8%; in assay [6], 12.1%.
As for `CCOCCOC(=O)C1CCCC1=O` (configuration not stated), the growth inhibition in assay [1] is -5.25%; in assay [2], -11.3%; in assay [3], -34.9%; in assay [4], -10.1%; in assay [5], -11.2%; in assay [6], -8.45%.
Consider `Clc1ccc(N2C(c3ccccc3)=N[C@@H](N3CCOCC3)[C@@H]2N2CCOCC2)cc1`, for which the growth inhibition in assay [1] was -13.2%; in assay [2], -15.9%; in assay [3], -9.95%; in assay [4], -30.9%; in assay [5], -1.5%; in assay [6], -4.7%.
Turning to `CC1(O)CC2(O)C=CC3=C(C(=O)c4cccc(O)c4C3=O)C2(O)C(=O)C1O` (configuration not stated), the growth inhibition in assay [1] is 14.2%; in assay [2], 4.1%; in assay [3], 30.4%; in assay [4] it was 15.8%; in assay [5], 22.9%; in assay [6], 16.6%.
Consider `C[C@H](NC(=O)n1c2ccccc2c2ccccc21)C(=O)O`, for which the growth inhibition is 2.5% in assay [1]; 5.2% in assay [2]; -20.1% in assay [3]; -5.9% in assay [4]; -1.05% in assay [5]; -2.95% in assay [6].
Turning to `CC1CCCC(C)C1CO` (configuration not stated), the growth inhibition in assay [1] is 3.65%; in assay [2], -31.6%; in assay [3], 7.75%; in assay [4], 22.7%; in assay [5] it was -17.8%; in assay [6] it was 15.8%.
As to `COC(=O)[C@]1(C)CCC[C@@]2(C)[C@H]1CC=C1C=C(C(C)C)CC[C@@H]12`, the growth inhibition in assay [1] was 50%; in assay [2] it was 1.15%; in assay [3], 22.8%; in assay [4], 4.6%; in assay [5], -1.95%; in assay [6] it was 24.4%.
`CC(=O)OC1COC(N2C(=O)C(=O)c3ccccc32)C(OC(C)=O)C1OC(C)=O` (configuration not stated): the growth inhibition in assay [1] was 13.1%; in assay [2], 19.4%; in assay [3] it was -1.5%; in assay [4], -22.4%; in assay [5] it was 9.05%; in assay [6], 19.1%.
With `Nc1nc(-c2ccc(Cl)c(Cl)c2)cc(-c2cc(-c3ccc(Cl)c(Cl)c3)nc(N)n2)n1`, the growth inhibition in assay [1] is 24.9%; in assay [2] it was 2.55%; in assay [3] it was 7.55%; in assay [4], 21.6%; in assay [5], 4.2%; in assay [6], 11%.
Turning to `COc1c(OC(C)=O)c(OC(C)=O)cc2c1-c1ccc(OC)c(=O)cc1C(NC(C)=O)CC2` (configuration not stated), the growth inhibition in assay [1] was 1.65%; in assay [2], -1.35%; in assay [3], 15.8%; in assay [4], 1.35%; in assay [5], -33.3%; in assay [6], 8.35%.
Take `Cc1ccc(C2=CC(=O)/C(=C\C(=O)c3ccc(Br)cc3)O2)c(C)c1`: the growth inhibition was 76.8% (active) in assay [1]; 77.8% (active) in assay [2]; 62.1% in assay [3]; 34.8% in assay [4]; 52.2% in assay [5]; 71.9% (active) in assay [6].
`CCCCCCCCOC(=O)c1cc([N+](=O)[O-])c(Sc2ncnc3nc[nH]c23)c([N+](=O)[O-])c1`: the growth inhibition is 32% in assay [1]; 30% in assay [2]; 25.9% in assay [3]; 11.8% in assay [4]; 16.1% in assay [5]; 24.2% in assay [6].
Turning to `O=C1CCCC1Sc1ccccn1` (configuration not stated), the growth inhibition in assay [1] was -14.4%; in assay [2], -11.5%; in assay [3], -29.6%; in assay [4], -8.5%; in assay [5], -7.15%; in assay [6] it was -32.2%.
Turning to `CN=C(N/N=C/c1ccccc1)N(C)C`, the growth inhibition in assay [1] is 5.95%; in assay [2], 11.1%; in assay [3] it was -5.35%; in assay [4], -3%; in assay [5], 23.9%; in assay [6] it was 10.4%.
Consider `C=CC/C=C/CCC`, for which the growth inhibition in assay [1] is 34.6%; in assay [2], -2.7%; in assay [3], -7.85%; in assay [4] it was -21.8%; in assay [5], -2.4%; in assay [6], -9.7%.
For the compound `CCOC(=O)CC1C(C)C(C)NC(C)C1C` (configuration not stated), the growth inhibition is -1.85% in assay [1]; -24.3% in assay [2]; -20.2% in assay [3]; 12.1% in assay [4]; 2.95% in assay [5]; 5.75% in assay [6].
Turning to `CC1(C)C=C(S(=O)(=O)c2ccccc2)Oc2ccccc2O1`, the growth inhibition was 15.3% in assay [1]; 8% in assay [2]; 24.2% in assay [3]; 9.2% in assay [4]; 47.8% in assay [5]; 31.9% in assay [6].
As to `CC1=CC(=O)OC1=O`, the growth inhibition was 4.9% in assay [1]; 15% in assay [2]; 2.15% in assay [3]; 8.9% in assay [4]; 5.9% in assay [5]; 22% in assay [6].
As for `CCOC(=O)C(=CN(C)c1ccc(C)cc1)C(=O)OCC`, the growth inhibition in assay [1] is 20.4%; in assay [2] it was 2.65%; in assay [3], 8.2%; in assay [4], 9.7%; in assay [5], 25.6%; in assay [6], 8.9%.
Regarding `Cn1cc(Cc2ccc(-c3ccccc3)cc2)c(=O)c(Cc2ccc(-c3ccccc3)cc2)c1`, the growth inhibition is 30.6% in assay [1]; 6.75% in assay [2]; -2.9% in assay [3]; 12.5% in assay [4]; 3.9% in assay [5]; 27.8% in assay [6].
As for `CCCCOCCOC(=O)CCCCCC1C=CCCC1` (configuration not stated), the growth inhibition in assay [1] is 10.8%; in assay [2] it was 8.4%; in assay [3], 8.65%; in assay [4], -18.6%; in assay [5], -8.35%; in assay [6] it was 4.95%.
As to `O=C(/C=C(\N=P(c1ccccc1)(c1ccccc1)c1ccccc1)C(F)(F)C(F)(F)C(F)(F)C(F)(F)C(F)(F)C(F)(F)C(F)(F)F)c1ccccc1`, the growth inhibition in assay [1] was -16.1%; in assay [2] it was -13.2%; in assay [3] it was -17.3%; in assay [4], 0.65%; in assay [5], 14.2%; in assay [6] it was -3%.
In the case of `CC(C)(C#N)CCCCC(N)=O`, the growth inhibition was -1.4% in assay [1]; -13.4% in assay [2]; -12.2% in assay [3]; -6.1% in assay [4]; -19.1% in assay [5]; -10.7% in assay [6].
Consider `O=C(c1ccccc1)C1(c2ccccc2)CCCCC1`, for which the growth inhibition in assay [1] is 19.6%; in assay [2] it was 15.6%; in assay [3] it was 20.1%; in assay [4], -10.6%; in assay [5], 0.45%; in assay [6], 32.6%.
For the compound `C(=Nc1ccc2c(c1)Cc1ccccc1-2)c1ccccn1`, the growth inhibition in assay [1] is 61.8%; in assay [2] it was -35.5%; in assay [3], 24.3%; in assay [4], 16.9%; in assay [5] it was -22.8%; in assay [6], 49.4%.
Regarding `COc1ccc2nccc(NCCCN3CCN(CCCNc4ccnc5ccc(OC)cc45)CC3)c2c1`, the growth inhibition was 15.8% in assay [1]; 1% in assay [2]; 32.8% in assay [3]; -6.2% in assay [4]; 48.5% in assay [5]; -26.9% in assay [6].
Turning to `CC(C)(C)OC(=O)N1CCCC1C(=O)NC(c1ccccc1)c1ccccc1` (configuration not stated), the growth inhibition in assay [1] was -35.1%; in assay [2], -56.5%; in assay [3], -37.5%; in assay [4] it was -18.9%; in assay [5], -13.4%; in assay [6] it was -40.1%.
